SW480 rereplic = inducers of DNA re-replication in SW480 colon cancer cells. SW480 DNA re-replication, Hoechst DNA content imaging, 48 h. Potency, µM (highest dose often 46.1 µM), for inactives: at the highest dose re-replication activation, most hits filed as activators. 340,000 tested, 1.8% active; also: potency is read from the fitted curve at half-maximal effect; % of control where 0% means no effect; nearly all actives have a fitted effect of over 55% in size
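DNA re-replication was detected as more nuclei of elevated Hoechst intensity after 48 hr exposure to compound (23 nL pinned per well of 250 cells).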
DT40 TDP1 no CPT = qHTS for Inhibitors of human tyrosyl-DNA phosphodiesterase 1 (TDP1): qHTS in cells in absence of CPT; Potency, µM (series often up to 46.2 µM), inactives show top-dose activity change, negative = growth inhibition, usual class: inhibitors; AID 686978, 2013; DT40 Tdp1-/- hTDP1 cells, no CPT, ATP luminescence, 48 h; 420,000 tested, 15% active; also: potency is read from the fitted curve at half-maximal effect; % is scaled to controls: 0 for no effect and ±100 for the full control effect; nearly all actives have a fitted effect of over 55% in size
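Seeded 400 DT40-hTDP1 cells/well (vehicle DMSO, no 20 nM CPT); pinned compounds; ≥48 hr at 37 °C; CellTiter-Glo luminescence as viability measure.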
Chronic BCR inh = blocks chronic active B-cell receptor signaling. ABC-DLBCL IkBa-CBG/CBR reporter, luminescence ratio, 4 h. AID 493014. Potency, µM (highest dose often 46.1 µM), inactives show top-dose activity change, negative = inhibition, actives largely listed as inhibitors. 340,000 tested, 0.05% active; active = well fitted inhibition curve with a large enough effect in the signal ratio, with a control signal flat, not every such curve was filed as active; inconclusive = small, poorly fitted or top-dose-only effect, or effect the other way, or a change in a side signal; the % refers to the signal ratio;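 also: potency is read from the fitted curve at half-maximal effect; plate controls were basal doxycycline-induced cells for no effect and cells given 10 µM MG132 for full effect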
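TMD8 human ABC-DLBCL cells with doxycycline-inducible IκBα–green luciferase fusion and unfused red luciferase, in 0.5% FBS medium; compounds up to 46 uM, 4 h at 37C. Green/red luminescence ratio, filter-overlap corrected, fitted to concentration-response curves.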
DT40 TDP1 CPT = DT40-hTDP1 cell growth loss with CPT; chicken DT40 Tdp1-/-;hTDP1 cells + 20 nM CPT, ATP luminescence, 48 h; Potency, µM (doses to about 46.2 µM), for inactives: at the top dose activity change, negative = growth inhibition, hits mostly inhibitors; 420,000 tested, 12% active; also: potency is read from the fitted curve at half-maximal effect; % is scaled to controls: 0 for no effect and ±100 for the full control effect; nearly all actives have a fitted effect of over 55% in size
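Chicken DT40 Tdp1-/- cells stably complemented with human TDP1 were seeded at 400 cells/well in medium containing 20 nM camptothecin, exposed to pin-transferred compounds, and grown at 37 °C for at least 48 hr. Viability was read as ATP luminescence.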
IL-1B inflam inh = inflammasome signaling inhibition, IL-1 beta readout; THP-1 LPS/ATP IL-1B secretion, AlphaLISA, 16 h; active compounds read low; activity change, % at 57.5 µM; AID 743279; 360,000 tested, 4.7% active; in the data active = activity change below about -50%; inconclusive = mostly about -30% to -49%; also: % is scaled to controls: 0 for no effect and ±100 for the full control effect
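Secreted IL-1B measured by AlphaLISA bead assay after 16 h compound exposure of THP-1 cells; compounds (final up to 57.5 uM) added 1 h before LPS (250 ng/mL) and ATP (1.25 mM) stimulation; lower signal means less secretion.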
MCF10A rerep = DNA re-replication induction in MCF 10a cells. MCF 10A DNA re-replication, Hoechst nuclear intensity, 48 h. Potency, µM (series often up to 46.1 µM), for inactives: at the top dose activity, positive = re-replication, most hits filed as activators. 350,000 tested, 2.9% active; also: potency is read from the fitted curve at half-maximal effect; % of control where 0% means no effect; nearly all actives have a fitted effect of over 50% in size
Starred values were filed as active, the others as inactive; i = inactive; ? = inconclusive; nt = no result shown. Compounds with a hit are over-represented: about 19% of the library has one in this group of screens. Unless noted, calls follow the shape of the dose curve; as a rule, active = well fitted curve in the direction sought with a large enough effect; inconclusive = small, poorly fitted or top-dose-only effect, or another doubt; inactive = no such curve, though single readings can be large; an effect the other way counts as inactive or inconclusive.

SMILES	SW480 rereplic	DT40 TDP1 no CPT	Chronic BCR inh	DT40 TDP1 CPT	IL-1B inflam inh	MCF10A rerep
COc1ccc(NS(=O)(=O)c2ccc(Cl)c(NC(=O)c3cccnc3Cl)c2)cc1	14%	16µM*	0%	?	14	12%
Cc1ccc(NS(=O)(=O)c2cccc(C(=O)Nc3cccnc3)c2)c(C)c1	-7%	15µM*	-4%	?	-25	8%
Cc1cc(O)cc2c1C1CCC3(C)C(O)CCC3C1C=C2 (configuration not stated)	?	21µM*	nt	?	-14	?
CC(NC(=O)CCC(=O)c1ccc(F)cc1)C1CC2CCC1C2 (configuration not stated)	?	?	0%	-8%	-21	10µM*
CC(C)c1ccc(OC(=O)c2cccc(S(=O)(=O)N3CCN(C)CC3)c2)cc1	-1%	18µM*	3%	?	i	1%
Cc1nnc(SCC(=O)NCc2cccc(F)c2)c2nn(-c3ccccc3)c(C)c12	nt	7.3µM*	nt	8.2µM*	nt	nt
COc1ccc(NC(=O)CCc2nc3c(C)nn(-c4ccc(C)cc4)c3n(C)c2=O)c(OC)c1	nt	-19%	nt	-5%	nt	nt
COc1ccc(CNC(=O)Cn2ccc3cc(S(=O)(=O)N4CCCCC4)ccc32)c(OC)c1	nt	-81%	nt	23µM*	nt	nt
c1ccc(-c2nn3c(C4CCCCC4)nnc3s2)nc1	-4%	-5%	0%	-16%	-15	1%
CCN(C(=O)c1ccc(Cl)c(S(=O)(=O)Nc2c(C)n(C)n(-c3ccccc3)c2=O)c1)c1ccccc1	-6%	2%	4%	-14%	16	4%
Cc1ccc(Nc2cc(-c3ccccc3)nc(C)n2)cc1	nt	26µM*	nt	?	nt	nt
C[C@@H]1CCCCO[C@H](CN(C)S(=O)(=O)c2ccc(F)cc2)[C@@H](C)CN([C@H](C)CO)C(=O)c2cc(NC(=O)Nc3ccc(C(F)(F)F)cc3)ccc2O1	nt	8.2µM*	nt	9.2µM*	-16	nt
O=C(CN1CCN(Cc2ccccc2)CC1)Nc1cccc(Cl)c1	2%	?	-13%	-21%	-29	7%
COC(=O)c1ccc2c(=O)n(CCCCCC(=O)NCc3ccc(OC)cc3)c(=O)[nH]c2c1	nt	?	?	23µM*	nt	nt
O=C(NC(Cc1ccccc1)C(=O)O)c1cccnc1Cl (configuration not stated)	-4%	18%	0%	10%	33	-1%
CC(C)Nc1nc(-c2ccccc2F)c2sc(-c3ccccc3)cc2n1	nt	?	nt	?	3	nt
Cc1ccccc1OCCn1c(-c2ccc(Cl)cc2)nc2ccccc2c1=O	nt	-3%	nt	-12%	nt	nt
Cc1ccc(CNC(=O)c2c(C)oc3ncnc(N4CCOCC4)c23)cc1	nt	-27%	nt	-22%	nt	nt
O=C1c2ccccc2C(c2nnnn2Cc2ccccc2)N1Cc1cccc(F)c1 (configuration not stated)	nt	?	nt	?	37	nt
c1cc2c3c(cccc3c1)NC(c1ccc3c(c1)OCO3)N2	-7%	?	0%	23µM*	11	-8%
CCOC(=O)[C@@H]1[C@H]2COc3ccccc3[C@@H]2N2C(=O)N(c3ccc(Br)cc3)C(=O)[C@]12C	23µM*	?	-1%	-10%	13	-7%
COC(=O)c1ccc(NC(=O)CC2C(=O)N(c3ccccc3)C(=O)N2Cc2ccco2)cc1 (configuration not stated)	nt	-40%	-1%	?	nt	nt
COc1cc(CNC(C)C23CC4CC(CC(C4)C2)C3)ccc1OCC(=O)NC(C)(C)C (configuration not stated)	?	21µM*	?	-107%	-88*	18%
O=C1CCC/C=C/C[C@@H](CC(=O)N(CCO)Cc2ccccc2)C(=O)NC[C@@H](c2ccccc2)O1	10%	-27%	0%	6%	13	-25%
O=C1S/C(=C/c2ccccc2F)C(=O)N1CCN=C1NS(=O)(=O)c2ccccc21	3%	?	-9%	16µM*	-97*	11%
SMILES	SW480 rereplic	DT40 TDP1 no CPT	Chronic BCR inh	DT40 TDP1 CPT	IL-1B inflam inh	MCF10A rerep
CSc1ccc(C2Nc3cccc4cccc(c34)N2)cc1	7%	?	?	15µM*	7	6%
CC(=O)N(CCCN(C)C)Cc1ccccn1	-9%	1%	?	15%	26	2%
CCN1C(=NCCCCO)N[C@@H](c2cccc(C(F)(F)F)c2)C(C(=O)OC)=C1C	-3%	-20%	?	?	-23	1%
O=c1c2sccc2n(Cc2cccc(F)c2)c(=O)n1-c1ccc(F)cc1	4%	18µM*	11%	15µM*	0	?
COc1ccccc1CCC(=O)OCc1csc(CC(=O)Nc2ccccc2C)n1	?	22%	?	14%	15	0%
O=C(COc1ncnc2ccccc12)Nc1cc([N+](=O)[O-])ccc1F	0%	3%	-2%	-3%	-4	5%
Oc1c(Br)cc(/C=N/Nc2ccc(Cl)nn2)cc1Br	-1%	?	-1%	9%	13	5%
O=C(Nc1cccc(S(=O)(=O)N2CCOCC2)c1)C1COc2ccccc2O1 (configuration not stated)	1%	?	0%	-27%	-4	-1%
CCOc1ccc(NC(=O)CN(C)C(=O)c2c(C)nn(-c3ccc(F)cc3)c2Cl)cc1OCC	7%	-8%	-8%	0%	-8	-1%
Cc1cccn2c(=O)c(C(=O)NC(C)c3ccccc3)c(O)nc12 (configuration not stated)	nt	?	nt	18µM*	nt	nt
Cc1c(NS(=O)(=O)c2ccc3c(c2)Cc2ccccc2-3)c(=O)n(-c2ccccc2)n1C	-3%	?	-1%	6%	8	5%
O=[N+]([O-])c1ccc(CN2CC(N3CCN(CC4CC4)CC3)CS2(=O)=O)cc1 (configuration not stated)	nt	-25%	nt	-24%	17	nt

Screening data from PubChem.
